Compound activity as filed in PubChem.
The list is not random: actives were taken first. Their share in the collection is about 3.2%.
NTR1 agonist: activates human neurotensin receptor 1 | P30989 | NTR1-U2OS beta-arrestin-GFP spot imaging, agonist mode | activation, % at 20 µM | hit rate 0.17% among 330,000 | AID 493036;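 active = activation at or above 40% of the spot to cytoplasm intensity ratio, with at least 20 cells analyzed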;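 also: 0% = DMSO without peptide and 100% = 100 nM NTR1 peptide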
APOBEC3G inh: APOBEC3G (human) deaminase inhibition | recombinant A3G, ssDNA deamination FAM/TAMRA fluorescence | Q9HC16 | hit rate 0.28% among 330,000 | inhibition, % at 20 µM;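 active = inhibition of at least 40% at 20 µM, with no more than 30% in the related APOBEC3A deaminase screen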;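 also: plate controls were DMSO wells with A3G for no effect and wells lacking A3G enzyme for full effect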
AHR activator: activates the human aryl hydrocarbon receptor. P35869. AHR-responsive luciferase reporter cells, luminescence. activation, % at 5 µM. hit rate 2.5% among 320,000. AID 2796; in the data active = activation above about 47%;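 also: 0% = vehicle wells and 100% = reference agonist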
APOBEC3A inh: blocks human APOBEC3A ssDNA deamination; P31941; recombinant A3A, FAM/TAMRA ssDNA deamination fluorescence; inhibition, % at 20 µM; hit rate 0.41% among 330,000; AID 493011;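 active = at least 40% inhibition at 20 µM here, with at most 30% in a related deaminase screen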;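 also: plate controls were A3A with DMSO for no effect and wells lacking A3A enzyme for full effect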
Numbers without * were called inactive; nt = no result shown; ! = not active in a repeat.

SMILES	NTR1 agonist	APOBEC3G inh	AHR activator	APOBEC3A inh
Cc1ccc(Nc2nc(C)nc3c2oc2ccccc23)cc1	7	-11	61*	2
CCOC(=O)c1c(NC(=O)Cn2nnc3ccccc32)sc2c1CCC(C)C2 (stereo not drawn)	10	-4	63*	1
C=CCc1cccc(OC)c1OCCOCCn1ccnc1	1	-2	73*	-1
N#Cc1ccc(Oc2c(Cl)cncc2Cl)cc1	-2	-9	1	-4
COc1ccc(/C=N/Nc2ncnc3c2[nH]c2ccccc23)c(OC)c1OC	0	-1	72*	0
C[C@@H](NC(=O)c1nc[nH]c1C(=O)NCC(=O)OCc1ccccc1)c1ccccc1	2	-11	1	-3
CNC(=S)N(CCc1c(C)[nH]c2ccc(C)cc12)Cc1ccco1	-1	-5	55*	1
CC1=NN(C(=O)c2ccc(Cn3cc([N+](=O)[O-])cn3)cc2)C(O)(C(F)(F)F)C1 (stereo not drawn)	2	0	0	1
Cc1nnc(N/N=C/c2ccc(Br)cc2)n1N	0	-2	39	-4
CCC(C)(C)c1ccc2c(c1)C(=O)c1ccccc1C2=O	6	1	72*	4
CCN1C(=O)C2(C(C#N)=C(N)Oc3n[nH]c(-c4ccccc4)c32)c2ccccc21 (stereo not drawn)	2	-8	4	-5
On1onc2c3cc(-c4ccccc4)nc3ccc21	27	-8	9	0
O=C(N/N=C/c1cc2cc3c(cc2nc1Cl)OCO3)c1ccncc1	0	-3	64*	3
N/C(=N\OC(=O)c1cccc([N+](=O)[O-])c1)c1cccnc1	2	-4	114*	-1
COc1ccccc1/C=C/C(=O)Nc1ccc(S(=O)(=O)Nc2cc(C)on2)cc1	1	-6	5	-3
COCCCn1c(O)c(/C=C2\N=C(C#N)C(=Nc3ccc(C)cc3)O2)sc1=S	0	-4	15	-3
O=C(COc1ccc(/C=N/NC(=O)C(=O)N2CCCCCC2)cc1)Nc1ccccc1Cl	nt	nt	0	nt
CC(Oc1ccccc1)C(=O)Nc1cccc(-c2nc3ccccc3[nH]2)c1 (stereo not drawn)	5	-5	41	-2
COc1ccc(C(CCNC(C)c2ccccc2)C(C)C)cc1 (stereo not drawn)	1	5	3	0
Cc1c(C(=O)N/N=C/c2ccncc2)nnn1-c1nonc1N	0	-6	nt	1
Cn1c2ccccc2c2cc(C(=O)N3CCN(CCO)CC3)sc21	0	-4	68*	3
O=C(Nc1ccccc1N1CCCCC1)c1ccc(-c2cccc(Cl)c2)o1	1	-3	13	1
CCN(CC)c1ccc(NC(=O)CSc2nc3ccccc3c(=O)[nH]2)cc1	0	-5	63*	-2
CC(OC(=O)C1=COCCO1)C(=O)NC(C)c1ccc(Cl)cc1Cl (stereo not drawn)	0	-13	5	-3
CCOC(=O)C1=C(N)Oc2ccc3ccccc3c2C1c1cccc(O)c1 (stereo not drawn)	26	-6	50*	1
SMILES	NTR1 agonist	APOBEC3G inh	AHR activator	APOBEC3A inh
COc1ccc(OC)c(S(=O)(=O)NCc2cc(-c3ccccc3)no2)c1	2	-5	51*	-2
COc1cccc2[nH]c3c(N4CCC5(CC4)OCCO5)ncnc3c12	0	-7	37	1
Cc1ccc(NN=C2c3ccccc3-c3ccccc32)cc1	11	-6	68*	-2
Cc1nc(SCC(=O)Nc2nc3ccccc3s2)c(C#N)c(C)c1C	0	-5	-11	0
COC(=O)c1cccc(Oc2cccc(Cl)n2)c1	-2	1	21	6
CN(CC(=O)Nc1ccccc1Cl)C(=O)C1CCN(C(=O)c2ccc(F)cc2)CC1	-2	-8	3	-3
O=C(COc1ccc2c(c1)OCO2)NCc1cccs1	0	-7	49*	-3
Cc1cc(C(=O)N/N=C/c2c3ccccc3cc3ccccc23)n[nH]1	1	-6	98*	-2
O=C(Cc1ccccc1)Nc1nc2ccccc2[nH]1	-1	-8	6	-1
CC(C)(C)C(=O)/C=c1\[nH]c(=O)/c(=C\c2ccccc2F)s1	9	-10	53*	2
O=C1CC(NNC(=O)c2cccc(F)c2)C(=O)N1 (stereo not drawn)	0	-10	0	-4
Cn1cnnc1SCC(=O)Nc1ncc([N+](=O)[O-])s1	0	39	3	44
CC(C)/C=C1\CCc2c([nH]c3ccccc23)C1=O	9	-8	57*	-2
COc1cccc(/C=N/Nc2nc3ccccc3n3cnnc23)c1	3	-3	58*	2
